Rows were chosen to be rich in hits. Some 2.3% of all compounds tested hit in one or more screens of this group.
PME-1 primary: PME-1 (human) inhibition | Q9Y570 | 320,000 compounds, 0.53% hits | inhibition, % at 5.9 µM | AID 2130 | recombinant PME-1, FP-Rh probe fluorescence polarization;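 active = inhibition above the campaign mean of all compounds plus 3 SD, cut at about 26% in these data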;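 note: competitive labeling of PME-1 active site by serine hydrolase directed probe; 0% = PME-1 with DMSO and 100% = wells lacking PME-1 enzyme; inhibitors block probe labeling so polarization falls and inhibition rises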
PAD4 inh: blocks human protein arginine deiminase 4; recombinant PAD4, RCA probe fluorescence polarization; inhibition, % at 6.36 µM; 330,000 compounds, 0.41% hits; AID 485272;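 active = percent inhibition above a cutoff equal to the mean of all tested compounds plus 3 SD, cut at about 15% in these data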;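 note: 0% = PAD4 with RCA probe and DMSO and 100% = probe without PAD4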
Target sequence (Q9UM07 whole entry, looked up): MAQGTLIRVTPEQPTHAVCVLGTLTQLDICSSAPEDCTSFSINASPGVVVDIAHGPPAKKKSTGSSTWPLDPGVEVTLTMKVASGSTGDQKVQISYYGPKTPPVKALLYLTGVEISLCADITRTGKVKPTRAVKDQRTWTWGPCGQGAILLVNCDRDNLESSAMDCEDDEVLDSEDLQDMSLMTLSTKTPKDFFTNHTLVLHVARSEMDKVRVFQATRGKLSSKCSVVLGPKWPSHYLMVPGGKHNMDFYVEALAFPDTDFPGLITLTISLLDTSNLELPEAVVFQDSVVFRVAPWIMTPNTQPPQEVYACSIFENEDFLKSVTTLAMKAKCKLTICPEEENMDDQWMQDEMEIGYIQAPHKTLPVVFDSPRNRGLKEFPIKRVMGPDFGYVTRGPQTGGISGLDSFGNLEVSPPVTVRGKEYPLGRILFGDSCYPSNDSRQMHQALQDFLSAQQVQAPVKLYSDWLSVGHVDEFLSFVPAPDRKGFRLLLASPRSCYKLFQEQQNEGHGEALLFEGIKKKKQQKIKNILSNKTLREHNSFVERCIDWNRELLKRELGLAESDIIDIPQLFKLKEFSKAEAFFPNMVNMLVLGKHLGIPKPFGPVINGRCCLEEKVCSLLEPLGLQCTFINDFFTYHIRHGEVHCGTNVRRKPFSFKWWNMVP
pPAFAH FP inh: pPAFAH (human) enzyme inhibition; recombinant pPAFAH, FP-rhodamine probe fluorescence polarization; Q13093; inhibition, % at 3.39 µM; AID 463082; 330,000 compounds, 1.5% hits;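 active = inhibition above the mean inhibition across the screen plus 3 SD, cut at about 25% in these data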;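 note: inhibitors block binding of the rhodamine activity-based probe so polarization drops; 0% = enzyme with DMSO and 100% = wells lacking pPAFAH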
GSTO1 counter: counter-screen for RBBP9 inhibitors: inhibitors of human GSTO1; inhibition, % at 5.96 µM; AID 1974; 300,000 compounds, 1.1% hits; recombinant GSTO1, activity-based probe fluorescence polarization;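 active = inhibition above the campaign mean inhibition plus 3 SD, cut at about 35% in these data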;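 note: 0% = GSTO1-1 with DMSO and 100% = wells lacking GSTO1-1 enzyme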
Fam108B counter: Fam108B inhibition, counter-screen for RBBP9 inhibitors. 300,000 compounds, 0.33% hits. inhibition, % at 9.51 µM. recombinant Fam108B, FP-Rh probe fluorescence polarization;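 active = inhibition above the screen mean inhibition plus 3 SD, computed separately per campaign, cut at about 18% in these data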;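 note: inhibitors lower polarization as less probe binds the enzyme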
pPAFAH confirm: pPAFAH (human) inhibition, confirmed; shares compounds with pPAFAH FP inh; inhibition, % at 3.39 µM; 2,300 compounds, 72% hits; AID 463230; recombinant pPAFAH, FP-Rh probe fluorescence polarization;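 active = mean inhibition of the triplicate above the hit cutoff set for the earlier primary screen, cut at about 25% in these data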;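 note: 0% = enzyme with DMSO and 100% = wells lacking pPAFAH enzyme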
The depositor's hits bear a star; x = no result shown.

SMILES	PME-1 primary	PAD4 inh	pPAFAH FP inh	GSTO1 counter	Fam108B counter	pPAFAH confirm
CC(C)COC(=O)N1C[C@H](O)C[C@H]1C(=O)Nc1ccc(Cl)cc1	-1.9	0.3	1.4	6.6	4.6	x
CCN(CC(=O)Nc1ccc2c(c1)OCCO2)C(=O)c1ccc(C)c(S(=O)(=O)N2CCOCC2)c1	3.6	-6.4	0.2	1.9	-2.9	x
Cc1cc(C)n(CCC(=O)N2CCCC(N3CCN(c4cccc(Cl)c4)CC3)C2)n1 (stereo unspecified)	0.5	-3.3	1.4	7.1	-0.5	x
CC1=C(/C=C/C(C)=C/C=C/C(C)=C/C(=O)Nc2ccc(O)cc2)C(C)(C)CCC1	-4.5	4.8	54.0*	x	x	53.4*
Cc1cc(O)c2c(c1O)C(=O)[C@]13C(=C2O)C(=O)[C@@H]2[C@@H](O)[C@H]1[C@@H]1[C@H](O)[C@H]3C(=O)C3=C(O)c4c(O)cc(C)c(O)c4C(=O)[C@]312	x	-23.8	53.9*	x	x	22.8
Cc1ccc(C)c(NC(=S)/C(=C(\[O-])c2ccc(Cl)s2)[n+]2ccccc2)c1	0.5	-2.6	4.2	4.1	4.8	x
Nc1ncnc2c1cnn2C1CCCCC1	-4.5	-6.8	1.2	1.7	4.4	x
COc1ccccc1NS(=O)(=O)c1ccc(C)c(C(N)=O)c1	6.6	2.1	58.1*	0.8	0.4	1.2
Cc1cc(NC(=O)CSc2sc3c(O)cc(=O)[nH]c3c2C#N)ccc1Br	-57.0	-9.1	51.9*	-11.6	-11.9	26.6*
O=C(O)c1cc(-c2ccco2)nn1-c1cccc(Cl)c1	-21.1	-3.5	39.9*	-0.1	3.2	16.3
CN(C(=O)c1cccnc1)c1nnc(-c2cccnc2)s1	0.4	-6.7	42.0*	6.7	2.6	3.0
CCN=C1S/C(=C\c2cn(CC)c3ccccc23)C(=O)N1CC	24.8	-0.3	8.6	-0.8	-0.8	x
CC(/C=C1\SC(=S)N(c2ccc(C(=O)O)cc2)C1=O)=C\c1ccccc1	-28.4	-2.5	35.2*	-18.2	-14.0	28.1*
O=C(NC(=S)NNC(=O)c1cc2ccccc2cc1O)c1ccco1	3.0	1.2	38.6*	15.2	10.4	36.7*
COC(=O)C1CCN(C(=O)COC(=O)c2cc(-c3cccs3)nn2-c2ccccc2)CC1	3.1	1.5	1.8	7.1	2.3	x
CCOC(=O)c1c(NC(=O)/C=C/C(=O)O)sc(C)c1-c1ccc(Cl)cc1	-2.9	1.6	44.5*	-62.8	-3.3	39.9*
COc1ccc(C2=CC3=C(Br)C(=O)C(C)(OC(=O)c4ccco4)C(=O)C3=CO2)cc1 (stereo unspecified)	-3.2	7.8	22.9	20.7	9.8	x
Cc1cc(/C=C2/SC(=S)N(c3cccc(Cl)c3)C2=O)c(C)n1-c1cccnc1	-3.0	-6.0	39.4*	-9.9	0.3	36.9*
CC(=O)N1CCN(c2ccc(NCc3ccc(-c4ccc(Br)cc4)o3)cc2)CC1	x	-2.4	41.2*	x	x	26.2*
COc1ccc(CCNC(=O)c2ccc3ccccc3n2)cc1	0.7	2.1	1.3	-0.4	0.1	x
CC(=O)N1CCN(c2ccc(NCc3ccc(Br)o3)cc2)CC1	3.6	1.9	11.4	x	x	x
CCC1CSC(=Nc2ccc(C)cc2)N1C(=O)CN1C(=O)NC2(CCCC2)C1=O (stereo unspecified)	3.8	-0.8	9.0	0.7	-1.6	x
O=[N+]([O-])C1=C(Nc2cccc3ccccc23)CS(=O)(=O)C1	2.9	-35.1	38.8*	3.8	-3.6	4.5
O=C(c1cccc(S(=O)(=O)NCc2ccccc2)c1)N1CCCCC1	3.0	-0.3	0.8	-6.0	6.3	x
O=c1nc(/C=C/c2cccn2-c2ccc([N+](=O)[O-])cc2)cc(C(F)(F)F)[nH]1	5.0	-5.1	35.9*	7.7	4.4	15.2
SMILES	PME-1 primary	PAD4 inh	pPAFAH FP inh	GSTO1 counter	Fam108B counter	pPAFAH confirm
O=C(O)c1ccccc1Nc1cccc(OCc2ccc3ccccc3n2)c1	29.8*	3.0	35.7*	6.6	4.9	31.3*
COc1ccccc1-n1c(SCC(=O)Nc2cccc3ccccc23)nc(O)cc1=O	-6.7	1.7	37.5*	0.6	-5.5	0.0
COc1ccc(CNC(=O)C2=CCN(S(=O)(=O)c3ccc(C)cc3)CC2)cc1	-6.9	-0.8	3.2	1.2	-2.3	x
CCCCNC(=O)COC(=O)CCC(=O)c1ccc(Cl)cc1	9.5	-1.3	11.9	9.1	2.8	x
Cc1ccc(C(=O)n2nc(-c3ccccc3)nc2NCc2ccco2)cc1	0.1	-2.1	74.2*	2.6	-8.4	0.9
O=C(CN1C(=O)CCSc2ccc(S(=O)(=O)N3CCCC3)cc21)Nc1ccccc1	-4.3	3.7	-0.3	0.2	5.2	x
OCCN1CCN(CCCN2c3ccccc3Sc3ccc(Cl)cc32)CC1	4.9	1.4	38.8*	5.1	-2.3	33.0*
O=C(NCCC(=O)N(CCc1ccccc1)Cc1ccccc1)c1ccc([N+](=O)[O-])cc1	6.5	3.1	1.8	5.5	0.1	x
CCCCCN(C(=O)CCC(=O)OCc1cccc(Br)c1)c1c(N)n(CCCC)c(=O)[nH]c1=O	1.1	1.7	1.6	-1.2	0.1	x
C[C@@H]1CN([C@H](C)CO)C(=O)Cc2cc(NC(=O)Cn3cnnn3)ccc2O[C@@H]1CN(C)Cc1ccc(Cl)c(Cl)c1	x	3.0	1.5	x	x	x
C=C1/C=C(\C)[C@](C)(O)C[C@H](O)CC(=O)[C@H](O)[C@@H](O)[C@H](C)C[C@H](C)OC(=O)/C(C)=C/CC/C=C/[C@@H]2O[C@H]2C[C@H](C)C1	x	1.0	10.3	x	x	x
N#Cc1c(SCC(=O)Nc2cccc(C(F)(F)F)c2)sc2c(O)cc(=O)[nH]c12	-22.8	-11.0	40.4*	-1.9	-8.3	10.6
O=C(NC1C(=O)NNC1c1ccccc1)c1ccccc1 (stereo unspecified)	-2.9	-11.2	7.9	7.9	1.7	x
CC(=O)c1c(OC(=O)c2ccccc2)c2ccccc2n1C	10.2	3.1	81.5*	1.8	0.4	9.1
Cc1cc(/C=C2\SC(=S)NC2=O)c(C)[nH]1	1.7	-15.9	45.6*	28.9	-2.5	1.0
O=C(Nc1nc2ccccc2s1)c1cc(-c2ccco2)nc2ccccc12	-17.5	-4.3	2.2	-8.8	-21.3	x
Cc1ccc(N=C2NC(=O)CS2)c(C)c1	-3.6	0.3	-0.1	8.7	-1.4	x
O=C(O)CCc1ccc(-c2ccc(Br)cc2)n1Cc1ccco1	-1.6	-0.9	45.5*	2.4	-1.7	33.0*
CCCCCCCC/C=C\CCCCCCCC(=O)NCCc1ccc(O)c(O)c1	-14.1	3.5	69.8*	4.7	2.1	62.1*
O=C1CC(N2CCSCC2)C(=O)N1c1ccc(F)cc1 (stereo unspecified)	-2.8	0.5	3.8	4.4	2.0	x
O=C(CN(C1CCCCC1)C1CCCCC1)N1CCc2ccccc2C1	0.5	0.2	3.4	1.8	3.3	x
CCOc1ccc(S(=O)(=O)c2cn(C)c3cc(OC)c(OC)cc3c2=O)cc1	0.1	-6.2	0.4	-0.6	-0.6	x
CN(C(=S)NC(=O)C1CC1)c1ccc(O)cc1	-1.5	-10.7	61.4*	x	x	2.0
O=c1cc(-c2ccccc2Cl)oc2c(NS(=O)(=O)c3cc(Cl)cc(Cl)c3O)ccc(O)c12	56.6*	-15.7	41.4*	1.6	7.1	78.1*
Cc1cc(/C=C2/SC(=S)N(c3ccc([N+](=O)[O-])cc3)C2=O)c(C)n1-c1cccnc1	5.0	1.4	6.6	1.6	-3.1	x
O=C(c1cc(S(=O)(=O)N2CCOCC2)c(Cl)cc1Cl)N1CCCCC1CO (stereo unspecified)	-6.0	-0.5	46.5*	10.8	0.9	2.6

Screening data: PubChem BioAssay, The Scripps Research Institute Molecular Screening Center
